Potency data for 40 compounds are collected here from PubChem BioAssay (Tox21).

Results filed as inconclusive are left out. Where a call stands in place of a potency, no number is given. Activity calls are given as the source filed them. Calls follow the shape of the dose curve; as a rule, active = well fitted curve in the direction sought with a large enough effect in the repeat runs; inconclusive = weak or mixed curves; inactive = no such curve, though single readings can be large; an effect the other way counts as inactive or inconclusive.

A short description of the first assay: A CellTox Green Cytotoxicity Assay to monitor cytotoxicity in HEK293 cells - 8 hour (AID 1224884). Also: nearly all actives have a fitted effect of over 35% in size. The note with it: CellTox Green fluorescence; series mostly up to 76.8 µM. The method in brief:
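Cytotoxicity was tracked continuously in HEK293 cells by a DNA-binding dye excluded from viable cells. Compounds were transferred in DMSO 5 h after seeding; fluorescence was recorded at intervals up to 40 h.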
Consider `CCOC(=O)C(C)Oc1ccc(Oc2nc3ccc(Cl)cc3o2)cc1` (configuration not stated), for which the Potency result is “inactive”.

Consider `O=C(N[C@@H](c1ccccc1)[C@@H]1CCCCN1)c1cccc(C(F)(F)F)c1Cl`, for which the Potency result is “inactive”.

For the compound `CN(C)CCOC1=Cc2ccccc2Sc2ccc(Cl)cc21`, the Potency result was “inactive”.

Take `CC1=C(C=O)C(C)(C)CCC1`: the Potency entry is “inactive”.

For `O=C(N/N=C/c1ccc([N+](=O)[O-])o1)c1ccc(O)cc1`, the Potency result was “inactive”.

With `CCOC(=N)CC(=O)OCC`, the Potency entry is “inactive”.

Turning to `CCCCOC(=O)CCS`, the Potency result is “inactive”.

For the compound `COc1ccc([C@@H]2Sc3ccccc3NC(=O)[C@@H]2O)cc1`, the Potency entry is “inactive”.

As to `CN1CCN(CCCN2c3ccccc3Sc3ccc(S(=O)(=O)N(C)C)cc32)CC1`, the Potency entry was “inactive”.

For the compound `Cc1nc2ccccc2s1`, the Potency result was “inactive”.

Turning to `CCCCC(CC)C(=O)OCCOCCOCCOCCOC(=O)C(CC)CCCC` (configuration not stated), the Potency entry was “inactive”.

In the case of `Cc1ccc(S(=O)(=O)NC2CCCCC2)cc1`, the Potency result is “inactive”.

As for `CC1(C)C2=CCCC(C)(C)[C@]23CC[C@H]1C3`, the Potency entry is “inactive”.

Take `CCCC1C(CC)=CC(CC)=CN1c1ccccc1` (configuration not stated): the Potency entry is “inactive”.

With `O=C(O)c1cccc(O)c1`, the Potency entry is “inactive”.

Turning to `O=C(C(=O)c1ccccc1)c1ccccc1`, the Potency entry was “inactive”.

On to `CCCCCCCCCCCC(=O)[O][Sn]([CH2]CCC)([CH2]CCC)[O]C(=O)CCCCCCCCCCC`, for which the Potency result was “inactive”.

As to `CCOC(=O)OCC`, the Potency result is “inactive”.

As to `CC(=O)Oc1ccc2c(c1)CC[C@@H]1[C@@H]2CC[C@]2(C)[C@@H](O)CC[C@@H]12`, the Potency result was “inactive”.

In the case of `COCCOC`, the Potency result was “inactive”.

In the case of `C/C=C/C=C/CCCCCCCO`, the Potency result was “inactive”.

Regarding `O=C(Nc1ccc([N+](=O)[O-])cc1)Nc1ccc([N+](=O)[O-])cc1`, the Potency entry was “inactive”.

Consider `CNCCCC1c2ccccc2C=Cc2ccccc21`, for which the Potency entry is “inactive”.

For `NC(=O)N(O)[C@@H]1C=C[C@H](Oc2cccc(Oc3ccc(F)cc3)c2)C1`, the Potency result was “inactive”.

As to `Oc1ccc(Nc2ccccc2)cc1`, the Potency result is “inactive”.

`CC(=O)OCC(=O)[C@H]1CC[C@H]2[C@@H]3CCC4=CC(=O)CC[C@]4(C)[C@H]3CC[C@]12C`: the Potency entry is “inactive”.

As for `CC1=C(/C=C/C(C)=C\C=C\C(C)=C\C(=O)O)C(C)(C)CCC1`, the Potency entry is “inactive”.

On to `CCCCC1C(=O)N(c2ccccc2)N(c2ccc(O)cc2)C1=O` (configuration not stated), for which the Potency result was “inactive”.

Regarding `COc1cc2ncnc(Nc3ccc(F)c(Cl)c3)c2cc1OCCCN1CCOCC1`, the Potency result was “inactive”.

With `O=C(c1ccc(O)cc1)c1ccc(Cl)cc1`, the Potency result is “inactive”.

On to `Cc1cc(S(=O)(=O)O)ccc1N=Nc1c(O)ccc2ccccc12`, for which the Potency entry is “inactive”.

For the compound `CCOc1cc(N)c(Cl)cc1C(=O)NCC1CN(Cc2ccc(F)cc2)CCO1` (configuration not stated), the Potency result is “inactive”.

Turning to `O=C(CCC1CCN(Cc2ccccc2)CC1)c1ccc2c(c1)NCCCC2`, the Potency result is “inactive”.

`O=C1NCCN1`: the Potency result is “inactive”.

Take `CN1C(=O)CC(C)(c2ccccc2)C1=O` (configuration not stated): the Potency result is “inactive”.

A further assay in a line: qHTS RealTime-Glo MT Cell Viability Assay in HepG2 cells - 16 hour (AID 1224885). Also: nearly all actives have a fitted effect of over 50% in size. The note with it: RealTime-Glo luminescence; series mostly up to 76.8 µM. The method in brief:
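HepG2 suspension premixed with RealTime-Glo reagents is plated at 600 cells per well and left 5 h at 37 C/5% CO2. Compounds in DMSO then go in, and bioluminescence reflecting viable cell number is recorded over 40 h.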
As for `CCCCCCCCCCCC[N+](C)(C)CC(=O)[O-]`, the Potency result was “inactive”.

Turning to `CC(Cl)C(Cl)Cl` (configuration not stated), the Potency result is “inactive”.

With `CC1=C(C=O)C(C)(C)CCC1`, the Potency entry was “inactive”.

In the case of `CCCCCCCCCCCC[N+](C)(C)CCCS(=O)(=O)[O-]`, the Potency result was “inactive”.

Turning to `CCOC(=N)CC(=O)OCC`, the Potency entry was “inactive”.

For the compound `CCCCOC(=O)CCS`, the Potency entry was “inactive”.

Take `COc1ccc([C@@H]2Sc3ccccc3NC(=O)[C@@H]2O)cc1`: the Potency entry is “inactive”.

As for `Cc1nc2ccccc2s1`, the Potency entry is “inactive”.

Take `CCCCC(CC)C(=O)OCCOCCOCCOCCOC(=O)C(CC)CCCC` (configuration not stated): the Potency result is “inactive”.

In the case of `Cc1ccc(S(=O)(=O)NC2CCCCC2)cc1`, the Potency result was “inactive”.

Consider `CC1(C)C2=CCCC(C)(C)[C@]23CC[C@H]1C3`, for which the Potency result was “inactive”.

In the case of `CCCC1C(CC)=CC(CC)=CN1c1ccccc1` (configuration not stated), the Potency entry was “inactive”.

Take `O=C(O)c1cccc(O)c1`: the Potency result is “inactive”.

For `O=C(C(=O)c1ccccc1)c1ccccc1`, the Potency entry was “inactive”.

As to `CCOC(=O)OCC`, the Potency result was “inactive”.

On to `CC(=O)Oc1ccc2c(c1)CC[C@@H]1[C@@H]2CC[C@]2(C)[C@@H](O)CC[C@@H]12`, for which the Potency result is “inactive”.

For `COCCOC`, the Potency result is “inactive”.

Take `C/C=C/C=C/CCCCCCCO`: the Potency result is “inactive”.

On to `NC(=O)N(O)[C@@H]1C=C[C@H](Oc2cccc(Oc3ccc(F)cc3)c2)C1`, for which the Potency result is “inactive”.

Turning to `Nc1nccs1`, the Potency entry is “inactive”.

`CC(=O)OCC(=O)[C@H]1CC[C@H]2[C@@H]3CCC4=CC(=O)CC[C@]4(C)[C@H]3CC[C@]12C`: the Potency entry is “inactive”.

As to `O=C(c1ccc(O)cc1)c1ccc(Cl)cc1`, the Potency result was “inactive”.

For the compound `O=C(CCC1CCN(Cc2ccccc2)CC1)c1ccc2c(c1)NCCCC2`, the Potency entry was “inactive”.

Regarding `O=C1NCCN1`, the Potency entry is “inactive”.

As for `CN1C(=O)CC(C)(c2ccccc2)C1=O` (configuration not stated), the Potency entry is “inactive”.

For `Nc1ccc(S(=O)(=O)O)c(N)c1`, the Potency result was “inactive”.

Another assay in a line: qHTS RealTime-Glo MT Cell Viability Assay in HEK293 cells - 24 hour (AID 1224886). Also: nearly all actives have a fitted effect of over 50% in size. Also: potency is read from the fitted curve at half-maximal effect. The note with it: RealTime-Glo luminescence; series mostly up to 76.8 µM. Summed up:
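Reads taken at 0, 8, 16, 24, 32 and 40 h from the same wells. HEK293 cells (600/well) carried RealTime-Glo reagents from seeding, with compound added after a 5 h settle at 37 C.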
On the technique in general: qHTS replaces the single test concentration by a dilution series.
As to `CCCCCCCCCCCC[N+](C)(C)CC(=O)[O-]`, the Potency entry was “inactive”.

Take `CCOC(=O)C(C)Oc1ccc(Oc2nc3ccc(Cl)cc3o2)cc1` (configuration not stated): the Potency is 24.5 µM (active).

In the case of `O=C(N[C@@H](c1ccccc1)[C@@H]1CCCCN1)c1cccc(C(F)(F)F)c1Cl`, the Potency was 24.5 µM (active).

For the compound `CC(Cl)C(Cl)Cl` (configuration not stated), the Potency result is “inactive”.

`CN(C)CCOC1=Cc2ccccc2Sc2ccc(Cl)cc21`: the Potency result was “inactive”.

`CCCCCCCCCCCC[N+](C)(C)CCCS(=O)(=O)[O-]`: the Potency entry was “inactive”.

`CCOC(=N)CC(=O)OCC`: the Potency result was “inactive”.

In the case of `CCCCOC(=O)CCS`, the Potency entry is “inactive”.

With `COc1ccc([C@@H]2Sc3ccccc3NC(=O)[C@@H]2O)cc1`, the Potency entry is “inactive”.

Regarding `Cc1nc2ccccc2s1`, the Potency result was “inactive”.

In the case of `CC1(C)C2=CCCC(C)(C)[C@]23CC[C@H]1C3`, the Potency entry is “inactive”.

Turning to `CCCC1C(CC)=CC(CC)=CN1c1ccccc1` (configuration not stated), the Potency is 13.8 µM (active).

On to `O=C(O)c1cccc(O)c1`, for which the Potency entry was “inactive”.

In the case of `O=C(C(=O)c1ccccc1)c1ccccc1`, the Potency entry is “inactive”.

With `CCCCCCCCCCCC(=O)[O][Sn]([CH2]CCC)([CH2]CCC)[O]C(=O)CCCCCCCCCCC`, the Potency is 7.56 µM (active).

With `CCOC(=O)OCC`, the Potency entry was “inactive”.

In the case of `COCCOC`, the Potency was 0.74 µM (active).

For the compound `C/C=C/C=C/CCCCCCCO`, the Potency entry is “inactive”.

As to `O=C(Nc1ccc([N+](=O)[O-])cc1)Nc1ccc([N+](=O)[O-])cc1`, the Potency is 8.49 µM (active).

On to `NC(=O)N(O)[C@@H]1C=C[C@H](Oc2cccc(Oc3ccc(F)cc3)c2)C1`, for which the Potency was 15.5 µM (active).

Consider `Oc1ccc(Nc2ccccc2)cc1`, for which the Potency was 21.9 µM (active).

Consider `Nc1nccs1`, for which the Potency entry is “inactive”.

With `CC1=C(/C=C/C(C)=C\C=C\C(C)=C\C(=O)O)C(C)(C)CCC1`, the Potency result was “inactive”.

In the case of `COc1cc2ncnc(Nc3ccc(F)c(Cl)c3)c2cc1OCCCN1CCOCC1`, the Potency is 9.52 µM (active).

Turning to `O=C(c1ccc(O)cc1)c1ccc(Cl)cc1`, the Potency was 22.3 µM (active).

For `Cc1cc(S(=O)(=O)O)ccc1N=Nc1c(O)ccc2ccccc12`, the Potency result is “inactive”.

As for `CCOc1cc(N)c(Cl)cc1C(=O)NCC1CN(Cc2ccc(F)cc2)CCO1` (configuration not stated), the Potency is 15.1 µM (active).

With `O=C(CCC1CCN(Cc2ccccc2)CC1)c1ccc2c(c1)NCCCC2`, the Potency is 9.52 µM (active).

As for `O=C1NCCN1`, the Potency entry was “inactive”.

In the case of `CN1C(=O)CC(C)(c2ccccc2)C1=O` (configuration not stated), the Potency result is “inactive”.

As to `Nc1ccc(S(=O)(=O)O)c(N)c1`, the Potency entry was “inactive”.
